Assay outcomes from PubChem BioAssay.
Only some compounds are listed: those with a hit (about 4.6% of all), similar ones and a draw of the others.
tim23-1 inh: inhibits growth of tim23-1 mutant yeast; S. cerevisiae tim23-1 growth, BacTiter-Glo luminescence, 24 h; inhibition, % at 20 µM; 1.3% of 330,000 active; AID 463212;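 active = growth inhibition of the mutant yeast at or above 50%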;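 also: temperature-sensitive mutant grown at 25 °C; plate controls were DMSO-treated mutant yeast for no effect and medium wells lacking yeast for full effect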
tim10-1 inh: inhibits growth of tim10-1 mutant yeast | S. cerevisiae tim10-1 ts strain growth, BacTiter-Glo, 24 h | inhibition, % at 20 µM | 2.2% of 330,000 active | AID 463190;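 active = inhibition of at least 40%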;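 also: mutant grown at 25 °C; 0% = DMSO wells with yeast and 100% = wells holding no yeast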
SKKanGAS inh: blocks kanamycin growth of S. pyogenes SKKanGAS strain. BacTiter-Glo, 6 h. inhibition, % at 7.5 µM. 1.3% of 300,000 active. AID 1662;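 active = mean replicate score, as percent of positive control median, at least 50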;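 also: strain carries kanamycin resistance gene driven by streptokinase promoter and grows in 40 µg/ml kanamycin; loss of luminescence reflects streptokinase promoter inhibition or plain growth inhibition; 0% = median of DMSO wells and 100% = positive control at its reference dose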
NALP3 yeast inh: inhibitors of NALP3 inflammasome in yeast; 0.39% of 330,000 active; inhibition, % at 10 µM; AID 2825; Yeast reconstituted NLRP3/ASC/caspase-1, beta-gal luminescence, 24 h;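 active = inhibition of 50% or more; inactive = inhibition below 50%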;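 also: plate controls were induced DMSO wells for no effect and uninduced yeast grown without galactose for full effect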
TIM10 inh: inhibits growth of TIM10 yeast strain. S. cerevisiae TIM10 strain growth, BacTiter-Glo luminescence, 24 h. inhibition, % at 10 µM. 1.4% of 330,000 active. AID 463195;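 active = inhibition of 40% or more at the single tested concentration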;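 also: wild-type TIM10 isogenic control strain grown at permissive 25 °C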
tim10-1 conf: confirmation of tim10-1 mutant yeast growth inhibitors | S. cerevisiae tim10-1 ts strain growth, BacTiter-Glo, 24 h | shares compounds with tim10-1 inh | 56% of 7,400 active | inhibition, % at 20 µM;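 active = inhibition of yeast growth at or above a set limit in either of two repeat tests at 20 µM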;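 also: tim10-1 mutant grown at permissive 25 °C to find synthetic lethal compounds; 0% = DMSO yeast wells and 100% = medium wells without yeast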
tim10 confirm: TIM10 yeast growth inhibition, confirmed. AID 463215. S. cerevisiae tim10 strain growth, BacTiter-Glo luminescence, 24 h. inhibition, % at 10 µM. 63% of 4,600 active. shares compounds with TIM10 inh;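 active = inhibition of yeast growth at or above a set limit in either of two replicates at 10 µM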;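 also: this counterscreen used the strain with wild-type TIM10; 0% = yeast with DMSO and 100% = medium wells lacking yeast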
tim23-1 confirm: tim23-1 yeast growth inhibition, confirmed. shares compounds with tim23-1 inh. S. cerevisiae tim23-1 growth, BacTiter-Glo luminescence, 24 h. inhibition, % at 20 µM. 83% of 4,400 active;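 active = inhibition above about 39% in either of two replicate wells at 20 µM, limit read from the data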;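 also: temperature-sensitive tim23-1 mutant grown at 25 °C; 0% = DMSO wells with yeast and 100% = medium wells without yeast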
* marks the source's active call; other numbers are inactive results.

COc1ccc(C(c2nnnn2C2CCCC2)N2CCc3ccccc3C2)cc1OC (centres undefined) was read as SKKanGAS inh 1.
`Cc1ccccc1N1CCN(C2CCCN(C(=O)c3ccnn3C)C2)CC1` (centres undefined) gave tim23-1 inh 15, tim10-1 inh 23, SKKanGAS inh 31, NALP3 yeast inh 11 and TIM10 inh -4.
`CC(=O)/C(=C/c1ccccc1)C(=O)Nc1ccccc1C` gave tim23-1 inh 68*, tim10-1 inh 61*, SKKanGAS inh -22, NALP3 yeast inh 36, TIM10 inh 72*, tim10-1 conf 52*, tim10 confirm 63* and tim23-1 confirm 54*.
For CCC(=O)N1CCN=C1SCc1cccc(C(F)(F)F)c1 the results were tim23-1 inh 14, tim10-1 inh 13, SKKanGAS inh -2, NALP3 yeast inh 24 and TIM10 inh 9.
Cc1ccc(NC(=O)CN2CCCC2c2cccn2C)c(Br)c1 (centres undefined) was read as tim23-1 inh 25, tim10-1 inh 2, NALP3 yeast inh 20 and TIM10 inh 2.
`CCN(C(=O)CSc1nnnn1C)C1CCS(=O)(=O)C1` (centres undefined) gave tim23-1 inh -11, tim10-1 inh -4, NALP3 yeast inh 12 and TIM10 inh 0.
Screening N/C(=N/OC(=O)c1ccccc1Cl)c1ncc([N+](=O)[O-])s1 returned tim23-1 inh 55*, tim10-1 inh 49*, SKKanGAS inh 29, NALP3 yeast inh 11, TIM10 inh 62*, tim10-1 conf 50*, tim10 confirm 73* and tim23-1 confirm 15.
`CC(=O)Nc1ccc(N2CCCCC2)c(C(=O)Nc2cccc(C)c2)c1` gave tim23-1 inh 54*, tim10-1 inh 43*, SKKanGAS inh 17, NALP3 yeast inh -2, TIM10 inh 38, tim10-1 conf 57* and tim23-1 confirm 50*.
Screening COc1ccc(-c2ccc(C(c3c(C)[nH][nH]c3=O)c3c(C)[nH][nH]c3=O)o2)c([N+](=O)[O-])c1 returned tim23-1 inh 31, tim10-1 inh 12, NALP3 yeast inh 7 and TIM10 inh 10.
`FC(F)(F)c1cccc(NC(=S)Nc2ccc(Cl)c(Cl)c2)c1` gave tim23-1 inh 86*, tim10-1 inh 73*, SKKanGAS inh 96*, NALP3 yeast inh 5, TIM10 inh 76*, tim10-1 conf 82*, tim10 confirm 73* and tim23-1 confirm 90*.
For N/C(CCS(=O)(=O)c1ccc(Cl)cc1)=N\OC(=O)c1ccc(Cl)cc1 the results were tim23-1 inh 15, tim10-1 inh 20, SKKanGAS inh -5, NALP3 yeast inh 11 and TIM10 inh 24.
Screening CCN(CC)CCNc1c2c(c(C#N)c3nc4ccccc4n13)CCCC2 returned tim23-1 inh 57*, tim10-1 inh 68*, SKKanGAS inh -1, NALP3 yeast inh 28, TIM10 inh 60*, tim10-1 conf 56*, tim10 confirm 53* and tim23-1 confirm 67*.
`COc1ccc(NC(=O)c2cc3ccccc3o2)cc1OC` gave tim23-1 inh 13, tim10-1 inh -8, SKKanGAS inh -11, NALP3 yeast inh 20 and TIM10 inh 0.
For COc1ccc(NC(=O)Cn2nc(C(F)(F)F)c3c2CCCC3)c(OC)c1 the results were tim23-1 inh 8, tim10-1 inh 11, SKKanGAS inh -10, NALP3 yeast inh 15 and TIM10 inh 11.
`COc1cccc(/C=C/C(=O)c2cccc([N+](=O)[O-])c2)c1OC` gave tim23-1 inh 61*, tim10-1 inh 43*, SKKanGAS inh 8, NALP3 yeast inh -4, TIM10 inh 36, tim10-1 conf 44* and tim23-1 confirm 56*.
Screening CC1(C)CC(NC(=O)c2ccc(-c3ccc([N+](=O)[O-])cc3)o2)CC(C)(C)N1 returned tim23-1 inh 4, tim10-1 inh 5, SKKanGAS inh 4, NALP3 yeast inh 17 and TIM10 inh 12.
